Holding throughout (assay type): functional
The target in assay [1] is Solute carrier family 2, facilitated glucose transporter member 1 (Homo sapiens) (UniProt P11166). Nature of the assay: ST_JUDE_LEISH: Cytotoxicity at 2uM final concentration against transgenic Leishmania Mexicana promastigotes LmGLUT1 that are glucose transport deficient and complemented with the human glucose transporter GLUT1. Activity is measured by DNA content using SYBR green in vitro.

In assay [2] the target is Hexose transporter 1 (Plasmodium falciparum) (UniProt O97467). Nature of the assay: ST_JUDE_LEISH: Cytotoxicity at 2uM final concentration against transgenic Leishmania Mexicana promastigotes LmPfHT that are glucose transport deficient and complemented with the Plasmodium falciparum hexose transporter. Activity is measured by DNA content using SYBR green in vitro.
Assay [3] deals with Glucose transporter (Leishmania mexicana) (UniProt O61059). Put plainly: ST_JUDE_LEISH: Cytotoxicity at 2uM final concentration against transgenic Leishmania Mexicana promastigotes LmGT2 that are glucose transport deficient and complemented with the L. Mexicana glucose transporter 2. Activity is measured by DNA content using SYBR green in vitro.

Values joined by “and” are separate entries in the source; they are usually repeats but may differ in a detail not shown here. Equal values may be shown once.

Chain of Solute carrier family 2, facilitated glucose transporter member 1 (Homo sapiens) (P11166 whole entry): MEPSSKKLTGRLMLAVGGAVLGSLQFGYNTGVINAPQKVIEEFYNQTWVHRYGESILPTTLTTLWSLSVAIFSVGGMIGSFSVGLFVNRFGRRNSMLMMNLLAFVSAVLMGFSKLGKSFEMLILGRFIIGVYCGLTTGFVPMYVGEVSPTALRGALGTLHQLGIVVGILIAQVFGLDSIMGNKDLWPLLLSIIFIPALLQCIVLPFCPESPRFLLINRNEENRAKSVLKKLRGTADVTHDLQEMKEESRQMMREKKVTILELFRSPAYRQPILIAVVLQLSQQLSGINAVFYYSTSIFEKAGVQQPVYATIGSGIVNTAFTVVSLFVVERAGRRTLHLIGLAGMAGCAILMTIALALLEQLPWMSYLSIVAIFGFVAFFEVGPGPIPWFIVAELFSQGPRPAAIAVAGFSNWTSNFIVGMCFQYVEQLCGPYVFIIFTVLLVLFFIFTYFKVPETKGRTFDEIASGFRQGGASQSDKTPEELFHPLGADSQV

In general, inhibition refers to the change of the read-out against control, counted positive when it falls. `O=C(NC1CC1)c1ccc(N2CCN(Cc3ccc(Cl)cc3)CC2)nc1`: the inhibition was 0.06% in assay [1], -0.23% in assay [2] and -0.4% in assay [3].
As to `O=C(/C=C/c1cccc(Cl)c1)NCCCCCN1CCC(c2c[nH]c3ccccc23)CC1`, the inhibition in assay [1] worked out at 3.67%; in assay [2], 6.67%; in assay [3] it was 0.06%.
As for `Clc1cccc(Nc2ccc3c(N4CCCCC4)ncnc3n2)c1`, the inhibition turned out to be 12% in assay [1], 10.8% in assay [2] and 4.28% in assay [3].
Consider `COc1cc(F)c2ncc(Cl)c(CCN3CCC(NCc4cc5c(cn4)OCCO5)CC3)c2c1`, for which the inhibition in assay [1] was found to be 28.4%; in assay [2], 41.5%; in assay [3] it was 55.4%.
As for `CCCc1cc(NCC)nc(Nc2ccc(F)cc2)n1`, the results for the inhibition in assay [1], in assay [2] and in assay [3] were 15.6%, 6.64% and 3.2%, respectively.
Regarding `O=[N+]([O-])c1cccc(CNCC2CCN(CC3CCCCC3)CC2)c1`, the inhibition was -0.61% in assay [1], 3.2% in assay [2] and 2.98% in assay [3].
Consider `Cc1nc(N2CCC(C)CC2)c2c3c(sc2n1)CCCC3`, for which the figures for the inhibition in assay [1], in assay [2] and in assay [3] were 2.21%, 2.09% and 0.47%, respectively.
`CCOC(=O)c1ccc(NC(=O)Nc2cccc(-c3cccc(-c4nc5cccc(C)c5[nH]4)c3)c2)cc1`: the inhibition in assay [1] is 2.35%; in assay [2], 3.22%; in assay [3] it was 1.01%.
Consider `COc1ccc(Nc2nccc(-c3c(-c4cccc(NC(=O)c5c(F)cccc5F)c4)nn4ccccc34)n2)cc1Cl`, for which the inhibition is 0.2% in assay [1], 1.51% in assay [2] and -0.51% in assay [3].
On the same counts, the results for `CC(C)(Oc1ccc(Cl)cc1)C(=O)NCCC1CCN(CCCCCNC(=O)/C=C/c2ccc(Cl)c(Cl)c2)CC1` are 6.53%, 7.08% and 2.35%.
For the molecule `CCCCCCN1CCCN(Cc2ccc(C(=O)Nc3ccc(C(C)C)cc3)cc2)CC1`, the inhibition in assay [1] came to 5.84%; in assay [2], 7.26%; in assay [3], 4.28%.
On the same counts, the results for `CN1C(=O)C(=O)N(CCCCCONC(=N)N)C1=S` are 9.86%, 6.2% and 9.97%.
For `COc1cccc2c(NN=Cc3ccccc3Cl)cc(C)nc12`, the inhibition amounted to 48% in assay [1], 63.1% in assay [2] and 21.7% in assay [3].
Turning to `COc1ccc(NC(=O)Nc2ccc(-c3ccncc3)c(C(F)(F)F)c2)cc1N1CCN(C)CC1`, the inhibition in assay [1] was 13.1%; in assay [2], 12.6%; in assay [3], 9.27%.
For `Cc1ccccc1C1CCN(C2CCC(NC(=O)/C=C/c3cc(F)cc(F)c3)CC2)CC1` (stereo not drawn), in that order: -1.34%, -0.51% and -1.77%.
For `COc1ccc2ncc(F)c(C(O)CN3CCC(NCc4ccc5c(n4)NC(=O)CO5)CC3)c2c1` (stereo not drawn), the inhibition in assay [1] was -0.67% and 5.77%; in assay [2], 2.57% and 4.56%; in assay [3], -3.55% and 1.93%.
As for `COc1ccc2ncc(F)c(CCN3CC[C@@H](CNCc4cc5c(cn4)OCS5)C3)c2n1`, the inhibition in assay [1] is 2.66%; in assay [2] it was 1.69%; in assay [3], -0.48%.
Take `O=C(CCC1CCCCC1)NCCNc1cccc2ccccc12`: the inhibition in assay [1] is -0.06%; in assay [2], -0.34%; in assay [3] it was -3.97%.
Take `O=C(NCC1CCC(C(=O)NCCN2CCCCC2)CC1)c1ccc(O)c(-c2ccc(Cl)c(Cl)c2)c1` (stereo not drawn): the inhibition in assay [1] was -0.83%; in assay [2], 0.49%; in assay [3], 0.18%.
For the molecule `COc1cccc(-c2csc(C(=O)NC3CCCCN(Cc4ccc(C(C)(C)C)cc4)C3)c2)c1` (stereo not drawn), the inhibition in assay [1] is 4.84%; in assay [2], 7.61%; in assay [3] it was 5.14%.
As for `O=C(Nc1ccccc1)c1ccc(N2CCC(COc3cccc(C(F)(F)F)c3)CC2)nc1`, the figures for the inhibition in assay [1], in assay [2] and in assay [3] were 1.05%, 1.65% and 1.07%, respectively.
With `COc1cc2c(C3CCN(CC4CCC(NC(=O)/C=C/c5ccc(Cl)c(Cl)c5)CC4)CC3)c[nH]c2cn1` (stereo not drawn), the inhibition in assay [1] turned out to be 9.19%; in assay [2], 8.02%; in assay [3] it was 7.96%.
On the same counts, the results for `NC(=O)c1ccc(NC(=O)CN(Cc2ccc(Cl)cc2)S(=O)(=O)c2ccccc2)cc1` are 7.52%, 5.01% and 7.46%.
Consider `Cc1ccc(C(c2nnnn2C2CCCC2)N(Cc2ccco2)Cc2ccccc2Cl)cc1` (stereo not drawn), for which the inhibition was found to be 9.7% in assay [1], 9.7% in assay [2] and 8.53% in assay [3].
Take `O=C(Nc1cccc(-c2nn3ccccc3c2-c2ccnc(Nc3cccc(F)c3)n2)c1)C1CCCCC1`: the figures for the inhibition in assay [1], in assay [2] and in assay [3] were 1.19%, 2.83% and -1.4%, respectively.
Regarding `Cc1ccc2[nH]c(C3CCCNC3)c(-c3ccncc3)c2c1` (stereo not drawn), the inhibition in assay [1] came to 9.43%; in assay [2], 9.43%; in assay [3], 8.51%.
Turning to `CCOc1cc(C(=O)NCc2ccc(Cl)c(Cl)c2)ccc1-c1nc2cc(Cl)ccc2[nH]1`, the inhibition in assay [1] was -0.85%; in assay [2] it was 2.33%; in assay [3], 7.21%.
Regarding `CC[C@H](C)CNC(=O)c1cncc(-c2ccc(CNC3Cc4ccccc4C3)cc2)c1`, the results for the inhibition in assay [1], in assay [2] and in assay [3] were 6.08%, 6.72% and 5.96%, respectively.
For `COc1cccc(OC2CCN(C(=O)c3ccc(-c4ccc(N5CCCC5=O)cc4C)cc3)CC2)c1`, the values for the inhibition in assay [1], in assay [2] and in assay [3] were 1.4%, 0.88% and 3.06%, respectively.
Consider `O=C(Nc1ccc(S(=O)(=O)N2CCCCC2)cc1)c1cc(-c2cc(Cl)ccc2O)n[nH]1`, for which the inhibition in assay [1] was determined as 6.03%; in assay [2], 6.9%; in assay [3] it was 4.71%.
`COc1ccccc1C1CCN(C2CCC(NC(=O)/C=C/c3cccc(Cl)c3F)CC2)CC1` (stereo not drawn): the inhibition is 10.5% in assay [1], 1.32% in assay [2] and 3.14% in assay [3].
On the same counts, the results for `Cn1cccc1C(=O)Nc1cccc(-c2nn3ccccc3c2-c2ccnc(Nc3ccc4c(c3)OCCO4)n2)c1` are 4.74%, 9.05% and -1.17%.
For `CC(=O)Nc1ccc(S(=O)(=O)Nc2ccc(Nc3nc(C)cc(N(C)C)n3)cc2)cc1`, in that order: -1.06%, 0.57% and 2.61%.
In the case of `CCC[C@@H]([C@@H](CC1CCCCC1)C(=O)NC(C(=O)Nc1nccs1)C(CC)c1ccccc1)N(O)C=O` (stereo partly drawn), the figures for the inhibition in assay [1], in assay [2] and in assay [3] were 0.29%, 0.04% and 0.64%, respectively.
Consider `CC(CCCC(=O)Nc1ccc(CC(C)NCCc2cccc(Cl)c2)cc1)NCCc1cccc(Cl)c1` (stereo not drawn), for which the inhibition in assay [1] worked out at 2.68%; in assay [2], 0.02%; in assay [3] it was 1.32%.
Consider `CC(C)CCn1c(Sc2ccc(C#N)c([N+](=O)[O-])c2)nnc1-c1ccccc1Cl`, for which the inhibition in assay [1] turned out to be 4.86%; in assay [2], 3.76%; in assay [3] it was 1.46%.
